Measured values reported in PubChem BioAssay (NCI).
The panel holds about 79,000 compounds, 15% with a hit somewhere; the sample as a whole holds those more often. Calls of active or inactive are those of the source. No stated cut-off is given here; in the data, active means growth inhibition above about 70%; inactive means the rest.

Columns and labels:
[1] = NCI Yeast Anticancer Drug Screen. Data for the rad52 strain (AID 147);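 further: 0% = growth of vehicle-treated control cultures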; conditions: S. cerevisiae rad52 mutant growth inhibition, stronger effect = higher value
Method in brief: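 Here a repair-compromised yeast strain receives each compound; its growth is then quantified and normalised to vehicle-only controls.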

[2] = NCI Yeast Anticancer Drug Screen. Data for the wt1 strain (AID 149);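 further: 0% = growth of vehicle-treated wt1 cultures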; conditions: S. cerevisiae wt1 strain (SPY 50644) growth inhibition, stronger effect = higher value
Method in brief: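 Measured: growth of wt1 yeast under compound versus vehicle treatment, reported as inhibition.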

[3] = NCI Yeast Anticancer Drug Screen. Data for the rad50EPP+ strain (AID 151);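 further: 0% = growth of vehicle-treated control cultures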; conditions: S. cerevisiae rad50 mutant strain, stronger effect = higher value
Method in brief: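 Read-out is yeast growth inhibition relative to vehicle; cells used were the rad50EPP+ strain.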

[4] = NCI Yeast Anticancer Drug Screen. Data for the mgt1 strain (AID 153); conditions: S. cerevisiae mgt1 mutant growth inhibition, stronger effect = higher value
Method in brief: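 Measured: inhibition of mgt1 yeast growth by compound, normalized to vehicle-treated cultures.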

[5] = NCI Yeast Anticancer Drug Screen. Data for the rad50 strain (AID 155);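 further: 0% = growth of vehicle-only cultures of the same strain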; conditions: S. cerevisiae rad50 strain growth inhibition, stronger effect = higher value
Method in brief: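 Growth of the mutant yeast was measured after compound exposure and referenced to vehicle-treated cultures.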

[6] = NCI Yeast Anticancer Drug Screen. Data for the mec2-1 strain (AID 157); conditions: S. cerevisiae mec2-1 strain, stronger effect = higher value
Method in brief: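 Using mec2-1 yeast: add compound, measure growth, express inhibition versus vehicle-treated cultures.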

[7] = NCI Yeast Anticancer Drug Screen. Data for the rad14 strain (AID 159);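 further: 0% = growth of vehicle-treated control cultures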; conditions: S. cerevisiae rad14 strain growth inhibition, stronger effect = higher value
Method in brief: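 Here, inhibition of yeast growth was measured after compound exposure, using a strain with a genetic defect in DNA damage repair and vehicle-treated cultures as the reference.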

[8] = NCI Yeast Anticancer Drug Screen. Data for the sgs1 mgt1 strain (AID 161);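 further: 0% = growth of cultures given vehicle only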; conditions: S. cerevisiae sgs1 mgt1 strain, stronger effect = higher value
Method in brief: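 Growth of a repair-deficient yeast mutant was monitored after compound treatment and expressed as inhibition relative to vehicle-treated cultures.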

[9] = NCI Yeast Anticancer Drug Screen. Data for the CLN2oe strain (AID 163);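 further: 0% = growth of vehicle-only control cultures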; conditions: S. cerevisiae CLN2oe strain, stronger effect = higher value
Method in brief: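 Whole-cell yeast growth assay. A strain engineered for altered cell-cycle control received compound, and inhibition relative to vehicle-treated cultures was recorded.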

[10] = NCI Yeast Anticancer Drug Screen. Data for the cln2 rad14 strain (AID 165);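 further: 0% = growth equal to vehicle treated cultures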; conditions: S. cerevisiae cln2 rad14 strain, stronger effect = higher value
Method in brief: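 Yeast strain cln2 rad14, bearing defects in cell cycle control and DNA repair, serves as the test system; values reflect growth inhibition compared with vehicle.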

[11] = NCI Yeast Anticancer Drug Screen. Data for the bub3 strain (AID 167); conditions: S. cerevisiae bub3 mutant strain, stronger effect = higher value
Method in brief: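 Whole-cell yeast assay. The mutant strain was incubated with compounds, and growth inhibition was determined by comparison with vehicle-treated cells.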

[12] = NCI Yeast Anticancer Drug Screen. Data for the wt2 strain (AID 169);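 further: 0% = growth of vehicle-treated yeast cultures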; conditions: S. cerevisiae wt2 strain growth inhibition, stronger effect = higher value
Method in brief: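 Treated yeast vs. vehicle-treated yeast: growth inhibition determined.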

[13] = NCI Yeast Anticancer Drug Screen. Data for the mlh1 strain (AID 171);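 further: 0% = growth of vehicle-treated control cultures of the same strain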; conditions: S. cerevisiae mlh1 strain growth inhibition, stronger effect = higher value
Method in brief: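 A yeast strain with a defined genetic lesion serves as the test organism. Cultures receive compound or vehicle, and growth is measured.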

[14] = NCI Yeast Anticancer Drug Screen. Data for the sgs1 strain (AID 173);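 further: 0% = growth of vehicle-only control cultures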; conditions: S. cerevisiae sgs1 mutant, stronger effect = higher value
Method in brief: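 A genetically defined yeast mutant is incubated with the test compound, and its growth is compared to that of the same strain given vehicle.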

[15] = NCI Yeast Anticancer Drug Screen. Data for the mlh1 rad18 strain (AID 175); conditions: S. cerevisiae mlh1 rad18 strain growth inhibition, stronger effect = higher value
Method in brief: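 Steps: expose repair-defective yeast to compound; measure growth; express inhibition against vehicle-treated controls.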

[16] = NCI Yeast Anticancer Drug Screen. Data for the rad18 strain (AID 177); conditions: S. cerevisiae rad18 mutant growth inhibition, stronger effect = higher value
Method in brief: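 Measured value is growth inhibition of a yeast strain bearing a DNA repair alteration, referenced to vehicle-treated cells.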

[17] = at 5.0 µM (retest, dose inferred, filed as 0.5)
[18] = at 50.0 µM (retest, dose inferred, filed as 5.0)

Measured: growth inhibition

c1ccc(CCN2CCc3ccccc3C2)cc1
inactive: [1]; at 1.2 µM -1% | [1]; at 3.7 µM 0% | [1]; at 11.0 µM 10% | [1]; at 33.0 µM 12% | [1]; at 100.0 µM 19% | [2]; at 1.2 µM -1% | [2]; at 3.7 µM 4% | [2]; at 11.0 µM 4% | [2]; at 33.0 µM 6% | [2]; at 100.0 µM 4% | [3]; at 1.2 µM -3% | [3]; at 3.7 µM -3% | [3]; at 11.0 µM -1% | [3]; at 33.0 µM -4% | [3]; at 100.0 µM 0% | [4]; at 1.2 µM -2% | [4]; at 3.7 µM -3% | [4]; at 11.0 µM 4% | [4]; at 33.0 µM 6% | [4]; at 100.0 µM 16% | [5]; at 1.2 µM 1% | [5]; at 3.7 µM 2% | [5]; [17] -9% | [5]; at 11.0 µM 3% | [5]; at 33.0 µM 8% | [5]; [18] 49% | [5]; at 50.0 µM 43.9% | [5]; at 100.0 µM 10% | [6]; at 1.2 µM -3% | [6]; at 3.7 µM 1% | [6]; [17] -10% | [6]; at 11.0 µM 6% | [6]; at 33.0 µM 8% | [6]; [18] 1% | [6]; at 50.0 µM 12.8% | [6]; at 100.0 µM 8% | [7]; at 1.2 µM 2% | [7]; at 3.7 µM 10% | [7]; at 11.0 µM 24% | [7]; at 33.0 µM 33% | [7]; at 100.0 µM 29% | [8]; [17] -5% | [8]; [18] 49% | [8]; at 50.0 µM 49.8% | [9]; at 1.2 µM -3% | [9]; at 3.7 µM -9% | [9]; at 11.0 µM 12% | [9]; at 33.0 µM 28% | [9]; at 100.0 µM 41% | [10]; [17] -6% | [10]; [18] 21% | [10]; at 50.0 µM 33.7% | [11]; at 1.2 µM -1% | [11]; at 3.7 µM -1% | [11]; [17] 24% | [11]; at 11.0 µM 7% | [11]; at 33.0 µM 21% | [11]; at 50.0 µM 56.8% | [11]; at 100.0 µM 40% | [12]; at 1.2 µM -1% | [12]; at 3.7 µM 1% | [12]; at 11.0 µM 4% | [12]; at 33.0 µM 8% | [12]; at 100.0 µM 8% | [13]; at 1.2 µM -2% | [13]; at 3.7 µM 1% | [13]; at 11.0 µM 4% | [13]; at 33.0 µM 11% | [13]; at 100.0 µM 11% | [14]; at 1.2 µM -1% | [14]; at 3.7 µM 0% | [14]; at 11.0 µM 6% | [14]; at 33.0 µM 18% | [14]; at 100.0 µM 17% | [15]; [17] 11% | [15]; at 50.0 µM 21.9% | [16]; at 1.2 µM 0% | [16]; at 3.7 µM 1% | [16]; at 11.0 µM 8% | [16]; at 33.0 µM 13% | [16]; at 100.0 µM 10%
active: [11]; [18] 74% | [15]; [18] 71%

O=C1C(=O)c2ccccc2C(O)=C1C(C1=C(O)c2ccccc2C(=O)C1=O)c1ccc(Cl)cc1
inactive: [1]; at 1.2 µM 9% | [1]; at 3.7 µM 26% | [1]; at 11.0 µM 62% | [1]; at 33.0 µM 60% | [1]; at 100.0 µM 48% | [2]; at 1.2 µM 4% | [2]; at 3.7 µM 8% | [2]; at 11.0 µM 31% | [2]; at 33.0 µM 32% | [2]; at 100.0 µM 29% | [3]; at 1.2 µM 7% | [3]; at 3.7 µM 28% | [3]; at 11.0 µM 51% | [3]; at 33.0 µM 48% | [3]; at 100.0 µM 30% | [4]; at 1.2 µM 4% | [4]; at 3.7 µM 9% | [4]; at 11.0 µM 64% | [4]; at 100.0 µM 69% | [5]; at 1.2 µM 11% | [5]; at 3.7 µM 18% | [5]; [17] -7% | [5]; at 11.0 µM 51% | [5]; at 33.0 µM 41% | [5]; at 100.0 µM 31% | [6]; at 1.2 µM 10% | [6]; at 3.7 µM 18% | [6]; [17] -5% | [6]; at 11.0 µM 60% | [6]; at 33.0 µM 63% | [6]; [18] -6% | [6]; at 100.0 µM 65% | [7]; at 1.2 µM 5% | [7]; at 3.7 µM -6% | [7]; at 11.0 µM 28% | [7]; at 33.0 µM 32% | [7]; at 100.0 µM 15% | [8]; [17] -2% | [8]; [18] 21% | [8]; at 50.0 µM 60.1% | [9]; at 1.2 µM 3% | [9]; at 3.7 µM 12% | [9]; at 11.0 µM 60% | [9]; at 33.0 µM 66% | [9]; at 100.0 µM 63% | [10]; [17] 0% | [10]; [18] 3% | [10]; at 50.0 µM 42.4% | [11]; at 1.2 µM -1% | [11]; at 3.7 µM 5% | [11]; [17] -3% | [11]; at 11.0 µM 55% | [11]; at 33.0 µM 66% | [11]; [18] 34% | [11]; at 100.0 µM 50%
active: [4]; at 33.0 µM 75% | [5]; [18] 73% | [5]; at 50.0 µM 92.5% | [6]; at 50.0 µM 72.2% | [11]; at 50.0 µM 80%
